# Measurements: PubChem BioAssay (NCI)
# Several values for one entry are separate records, joined by “and”; a condition that tells them apart may be missing. Identical values can stand only once. About 83,000 compounds went through this panel and 20% of them were active in at least one assay; those are over-represented in the sample as a whole.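 Single-dose data. Exposure time 48 hours. Values below 10 considered active.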 Activity calls are given as the source filed them.
# Tested on: HT29 colon
# Experiment: NCI-60 one-dose screen, 48 h (100 = growth as untreated, 0 = no growth, -100 = all killed)
# Details: 10 µM
# Protocol: Growth inhibition of the HT29 human tumor cell line is measured as a screen for anti-cancer activity. Cells are grown in 96 well plates and exposed to the test compound for 48 hours. Compounds are tested at a single concentration, which is 10^-5 M for most compounds. The reported endpoint is percent growth (GI% or GIPRCNT), where numbers from 0 - 100% represent growth inhibition, and numbers from -100% - 0 represent cell death. For example, a value of 40 represents 60% growth inhibition. A value of 0 means no net growth occurred over the course of the experiment. A value of -40 indicates 40% of cells at the beginning of the experiment died by the end of the experiment. A value of -100 means all cells are dead at the end of the experiment.
# NCI-60 Human Tumor Cell Lines Screen was performed using the standard one-dose NCI protocol, which is described in more detail at https://dtp.cancer.gov/discovery_development/nci-60/default.htm.
# Compounds with GIPRCNT values below 10 were considered active. Activity score was based on GIPRCNT using the following formula: […]
# Score is 0 for GIPRCNT values of 100 or above, 50 for GIPRCNT values of 0, and 100 for GIPRCNT values of -100.
row,SMILES,growth
1,O=c1ccn2c(n1)OC1CC2OC1COC(c1ccccc1)(c1ccccc1)c1ccccc1 (stereo not given),108% (inactive)
2,CS/C(=C\c1ccc(C(=O)c2ccc(C)cc2)n1C)S(C)=O (stereo not given),94% (inactive)

# Same assay, conditions: 10 µM unless noted
row,SMILES,growth
1,COc1ccc([N+](=O)[O-])cc1OC,112% (inactive) and 101% (inactive)
2,COC(=O)C(Cc1cn(C(C)=O)c2ccccc12)P(=O)(OC)OC (stereo not given),108% (inactive)
3,ON=C(C1CCCCC1)C1CCCCC1,103% (inactive)
4,Nc1c(S(=O)(=O)O)cc(Br)c2c1C(=O)c1ccccc1C2=O,100% (inactive) and 108% (inactive)
5,COc1ccc(/C=C/C(=O)O)cc1OC,106% (inactive) and 97.3% (inactive)
6,O=C(O)/C=C/C=C/c1ccccc1,100% (inactive) and 103% (inactive)
7,CC(C)(C(=O)c1cccnc1)c1cccnc1,104% (inactive) and 119% (inactive)
8,C/C=C(/C(=O)NC(N)=O)C(C)C,106% (inactive)
9,COC(=O)c1ccccc1Cl,111% (inactive)
10,CC(C)(C)OC(=O)c1ccc(NCc2cc(O)ccc2O)cc1,73.5% (inactive)
11,O=C(O)c1cccc(Br)c1,101% (inactive) and 94.4% (inactive)
12,CC(=O)c1cccc(OC(=O)c2ccccc2)c1,104% (inactive)
13,C/C(=C\c1ccccc1)C(O)C(=O)c1nc2ccc([N+](=O)[O-])cc2[nH]c1=O (stereo not given),102% (inactive)
14,CSc1nc(N)c(N)c(N)n1,88.8% (inactive)
15,O=C1c2cccnc2-c2ncccc21,106% [100 µM] (inactive)
16,CC(CN(C)C)CN1c2ccccc2Sc2ccccc21 (stereo not given),56.1% (inactive) and 71.1% (inactive) and 67.4% (inactive)
17,Cc1ccc(NC(=S)N/C=C(\c2ccccc2)S(=O)Cc2ccccc2)c(C)c1 (stereo not given),108% (inactive)
18,O=C(O)COc1ccccc1F,113% (inactive)

row,SMILES,growth
1,Cc1c(Cl)c(C)c(Cc2c(C)c(Cl)c(C)c(Cl)c2O)c(O)c1Cl,34% (inactive)
2,CCc1ccccc1-n1[nH]c(C)c(C=N)c1=O,114% (inactive)
3,CC(=O)c1cc2ccccc2o1,95.4% (inactive)
4,N#Cc1c(N)nc2c(c(-c3ccc(Cl)cc3)nn2-c2ccccc2)c1C#N,106% [100 µM] (inactive)
5,O=C(O)C(Cc1ccc(OS(=O)(=O)Cc2ccccc2)cc1)NS(=O)(=O)Cc1ccccc1 (stereo not given),101% (inactive) and 119% (inactive)
6,Cc1ccc2cccc([N+](=O)[O-])c2n1,99% (inactive) and 96% (inactive)
7,O=C1c2ccccc2CN1c1ccccc1,82.4% (inactive)
8,CC(=O)Nc1ccc(OC(C)=O)cc1,-0.769% (active) and 105% (inactive)
9,Nc1ccc(Cl)c(S(=O)(=O)O)c1,105% (inactive)
10,COc1ccc2oc3cc(NCCN(C)C)ccc3c(=O)c2c1,69.8% (inactive) and 53% (inactive)
11,Nc1c(Cl)cc2c(c1Br)C(=O)c1ccccc1C2=O,100% (inactive)
12,COC(=O)c1nc(N)nc(C(=O)OC)c1C(=O)c1cccc2ccccc12,104% (inactive)
13,COc1cc(NCCCCCNC(C)C)c2ncccc2c1,85.9% (inactive) and 67.1% (inactive)
14,CC1CCC(=O)N1c1ccc(N)cc1 (stereo not given),96.6% (inactive)
15,O=C(NC(CSSCC(NC(=O)OCc1ccccc1)C(=O)O)C(=O)O)OCc1ccccc1 (stereo not given),92.7% (inactive) and 96% (inactive)
16,Clc1ccc2sc(-c3ccccc3)nc2c1,95.1% (inactive)
17,N#CC1c2ccccc2C=CN1C(=O)c1ccccc1 (stereo not given),112% (inactive) and 107% (inactive)
18,O=C(O)Cc1cc(=O)[nH]n(-c2ccccc2)c1=O,103% (inactive)

# Same assay, conditions: 100 µM
row,SMILES,growth
1,O=c1ccn2c(n1)OC1CC2OC1COC(c1ccccc1)(c1ccccc1)c1ccccc1 (stereo not given),106% (inactive)
2,CS/C(=C\c1ccc(C(=O)c2ccc(C)cc2)n1C)S(C)=O (stereo not given),81.2% (inactive)
